Source: the supplement of paper PMC11732987, “Enantioselective OTUD7B fragment discovery through chemoproteomics screening and high-throughput optimisation” (Communications Chemistry, 2025)

Experiments:
Experiment in all cases: log2 ratio of Biotin-Ahx-Ub-VS probe labelling (fragment/DMSO); higher = less target engagement (more negative = stronger competition), active = hit call of the paper (q ≤ 0.05, log2 ratio ≤ -1)
Settings in all cases: compound concentration: 200 uM; treatment time: 3 h
[1] = molecular target: T1, USP19 (UniProt O94966)
T1 sequence (whole entry): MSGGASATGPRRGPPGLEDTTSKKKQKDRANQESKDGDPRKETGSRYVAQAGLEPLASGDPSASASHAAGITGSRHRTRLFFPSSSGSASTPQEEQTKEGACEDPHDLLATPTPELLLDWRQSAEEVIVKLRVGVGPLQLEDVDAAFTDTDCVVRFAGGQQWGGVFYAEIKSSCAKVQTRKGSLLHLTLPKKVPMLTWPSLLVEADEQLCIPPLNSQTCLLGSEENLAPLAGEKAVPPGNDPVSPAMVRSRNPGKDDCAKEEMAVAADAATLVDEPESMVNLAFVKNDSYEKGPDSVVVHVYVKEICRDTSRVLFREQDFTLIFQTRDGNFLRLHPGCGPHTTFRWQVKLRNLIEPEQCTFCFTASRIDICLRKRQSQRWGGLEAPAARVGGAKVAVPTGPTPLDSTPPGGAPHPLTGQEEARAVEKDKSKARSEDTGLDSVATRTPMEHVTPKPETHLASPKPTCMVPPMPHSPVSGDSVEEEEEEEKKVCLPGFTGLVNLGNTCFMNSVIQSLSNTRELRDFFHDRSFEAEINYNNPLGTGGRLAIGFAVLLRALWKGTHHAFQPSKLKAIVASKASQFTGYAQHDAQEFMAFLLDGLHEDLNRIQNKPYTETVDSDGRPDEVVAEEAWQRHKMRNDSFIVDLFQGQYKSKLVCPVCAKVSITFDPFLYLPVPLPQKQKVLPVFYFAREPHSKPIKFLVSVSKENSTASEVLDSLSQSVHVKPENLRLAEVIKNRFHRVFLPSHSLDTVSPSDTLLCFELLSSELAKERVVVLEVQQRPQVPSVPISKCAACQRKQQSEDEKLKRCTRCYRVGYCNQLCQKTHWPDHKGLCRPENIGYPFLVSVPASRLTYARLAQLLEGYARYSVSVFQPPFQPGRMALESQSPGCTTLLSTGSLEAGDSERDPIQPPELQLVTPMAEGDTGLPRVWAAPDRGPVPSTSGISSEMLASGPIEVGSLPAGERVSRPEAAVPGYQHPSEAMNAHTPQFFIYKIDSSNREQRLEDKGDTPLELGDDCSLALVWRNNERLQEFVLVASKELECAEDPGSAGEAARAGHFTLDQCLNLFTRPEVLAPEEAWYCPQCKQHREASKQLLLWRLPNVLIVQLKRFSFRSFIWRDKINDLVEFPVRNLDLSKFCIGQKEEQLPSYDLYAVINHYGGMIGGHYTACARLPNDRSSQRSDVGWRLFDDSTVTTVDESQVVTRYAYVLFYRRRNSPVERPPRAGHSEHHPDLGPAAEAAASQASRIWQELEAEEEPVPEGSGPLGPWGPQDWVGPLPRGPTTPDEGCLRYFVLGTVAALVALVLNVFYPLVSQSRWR
Summary of the method: (§1)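 Triplicate samples of HEK293T lysate, 495 µg each, received fragment at 200 µM or vehicle for 3 h, followed by Biotin-Ahx-Ub-VS (0.5 µM final) for 1 h. After NeutrAvidin enrichment of labelled DUBs and LysC/trypsin digestion, peptides were run by diaPASEF LC-MS/MS. The values are average log2 fragment/vehicle ratios from global-median-normalised Spectronaut label-free quantities, tested by unpaired t-test on proteins having ≥2 unique peptides.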

[2] = molecular target: USP24 (UniProt Q9UPU5)
Summary of the method: as §1

[3] = molecular target: T2, USP25 (UniProt Q9UHP3)
T2 sequence (whole entry): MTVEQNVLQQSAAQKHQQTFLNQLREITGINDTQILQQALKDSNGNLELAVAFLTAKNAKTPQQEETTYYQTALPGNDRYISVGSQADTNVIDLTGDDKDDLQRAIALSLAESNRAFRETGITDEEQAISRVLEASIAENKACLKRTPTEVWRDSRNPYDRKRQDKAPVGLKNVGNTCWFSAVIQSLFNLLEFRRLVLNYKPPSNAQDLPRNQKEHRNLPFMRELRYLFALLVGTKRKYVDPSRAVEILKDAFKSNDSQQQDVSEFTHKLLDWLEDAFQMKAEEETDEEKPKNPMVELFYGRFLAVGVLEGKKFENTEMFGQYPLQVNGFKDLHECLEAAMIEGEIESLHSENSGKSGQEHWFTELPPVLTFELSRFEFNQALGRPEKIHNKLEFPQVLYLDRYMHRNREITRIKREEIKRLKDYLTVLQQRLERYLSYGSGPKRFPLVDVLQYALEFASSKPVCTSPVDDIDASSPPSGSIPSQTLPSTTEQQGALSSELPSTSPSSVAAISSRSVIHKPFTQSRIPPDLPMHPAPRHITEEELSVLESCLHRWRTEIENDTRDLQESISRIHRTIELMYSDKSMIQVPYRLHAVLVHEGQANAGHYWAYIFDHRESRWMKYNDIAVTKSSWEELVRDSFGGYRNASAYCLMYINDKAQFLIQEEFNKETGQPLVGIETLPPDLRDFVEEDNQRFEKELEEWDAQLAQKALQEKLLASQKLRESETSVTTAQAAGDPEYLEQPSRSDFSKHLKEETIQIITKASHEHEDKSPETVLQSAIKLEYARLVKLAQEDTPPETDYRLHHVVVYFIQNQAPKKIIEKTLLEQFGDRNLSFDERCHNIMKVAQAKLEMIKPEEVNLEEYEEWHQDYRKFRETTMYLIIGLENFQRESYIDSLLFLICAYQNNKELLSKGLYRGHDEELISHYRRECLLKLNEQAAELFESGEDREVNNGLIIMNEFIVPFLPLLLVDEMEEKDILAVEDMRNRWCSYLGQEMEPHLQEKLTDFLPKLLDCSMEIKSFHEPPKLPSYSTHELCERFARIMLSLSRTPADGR
Summary of the method: as §1

[4] = molecular target: T3, USP28 (UniProt Q96RU2)
T3 sequence (whole entry): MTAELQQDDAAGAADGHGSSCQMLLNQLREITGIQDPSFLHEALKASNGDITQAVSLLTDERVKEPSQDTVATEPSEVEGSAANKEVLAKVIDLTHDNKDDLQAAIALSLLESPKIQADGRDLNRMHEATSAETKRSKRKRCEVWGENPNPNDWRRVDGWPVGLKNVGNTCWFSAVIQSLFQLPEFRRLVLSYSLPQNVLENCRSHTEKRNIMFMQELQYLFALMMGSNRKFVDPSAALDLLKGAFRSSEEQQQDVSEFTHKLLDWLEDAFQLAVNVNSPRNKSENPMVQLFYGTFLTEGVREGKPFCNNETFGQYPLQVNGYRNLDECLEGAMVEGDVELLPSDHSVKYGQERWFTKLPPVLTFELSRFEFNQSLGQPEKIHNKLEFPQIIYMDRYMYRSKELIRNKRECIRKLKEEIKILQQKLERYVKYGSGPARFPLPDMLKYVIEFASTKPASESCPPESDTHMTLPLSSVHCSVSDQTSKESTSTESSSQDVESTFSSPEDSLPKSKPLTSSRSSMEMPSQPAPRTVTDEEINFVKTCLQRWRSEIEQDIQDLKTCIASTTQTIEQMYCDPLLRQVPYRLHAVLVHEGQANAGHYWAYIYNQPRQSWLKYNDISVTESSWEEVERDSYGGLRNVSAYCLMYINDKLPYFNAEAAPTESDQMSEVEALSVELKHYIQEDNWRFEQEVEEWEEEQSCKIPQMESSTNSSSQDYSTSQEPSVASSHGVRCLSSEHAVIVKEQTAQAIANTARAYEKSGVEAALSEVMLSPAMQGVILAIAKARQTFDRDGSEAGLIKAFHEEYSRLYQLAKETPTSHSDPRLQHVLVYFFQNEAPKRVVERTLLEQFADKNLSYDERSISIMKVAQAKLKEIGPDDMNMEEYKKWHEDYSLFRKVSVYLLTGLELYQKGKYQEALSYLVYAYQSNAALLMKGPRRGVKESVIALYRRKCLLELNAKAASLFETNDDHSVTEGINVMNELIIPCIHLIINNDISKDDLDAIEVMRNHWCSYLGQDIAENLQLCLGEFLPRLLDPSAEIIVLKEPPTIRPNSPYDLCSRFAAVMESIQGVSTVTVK
Summary of the method: as §1

Measured: log2 ratio of Biotin-Ahx-Ub-VS probe labelling

USP24, sequence (Q9UPU5 whole entry): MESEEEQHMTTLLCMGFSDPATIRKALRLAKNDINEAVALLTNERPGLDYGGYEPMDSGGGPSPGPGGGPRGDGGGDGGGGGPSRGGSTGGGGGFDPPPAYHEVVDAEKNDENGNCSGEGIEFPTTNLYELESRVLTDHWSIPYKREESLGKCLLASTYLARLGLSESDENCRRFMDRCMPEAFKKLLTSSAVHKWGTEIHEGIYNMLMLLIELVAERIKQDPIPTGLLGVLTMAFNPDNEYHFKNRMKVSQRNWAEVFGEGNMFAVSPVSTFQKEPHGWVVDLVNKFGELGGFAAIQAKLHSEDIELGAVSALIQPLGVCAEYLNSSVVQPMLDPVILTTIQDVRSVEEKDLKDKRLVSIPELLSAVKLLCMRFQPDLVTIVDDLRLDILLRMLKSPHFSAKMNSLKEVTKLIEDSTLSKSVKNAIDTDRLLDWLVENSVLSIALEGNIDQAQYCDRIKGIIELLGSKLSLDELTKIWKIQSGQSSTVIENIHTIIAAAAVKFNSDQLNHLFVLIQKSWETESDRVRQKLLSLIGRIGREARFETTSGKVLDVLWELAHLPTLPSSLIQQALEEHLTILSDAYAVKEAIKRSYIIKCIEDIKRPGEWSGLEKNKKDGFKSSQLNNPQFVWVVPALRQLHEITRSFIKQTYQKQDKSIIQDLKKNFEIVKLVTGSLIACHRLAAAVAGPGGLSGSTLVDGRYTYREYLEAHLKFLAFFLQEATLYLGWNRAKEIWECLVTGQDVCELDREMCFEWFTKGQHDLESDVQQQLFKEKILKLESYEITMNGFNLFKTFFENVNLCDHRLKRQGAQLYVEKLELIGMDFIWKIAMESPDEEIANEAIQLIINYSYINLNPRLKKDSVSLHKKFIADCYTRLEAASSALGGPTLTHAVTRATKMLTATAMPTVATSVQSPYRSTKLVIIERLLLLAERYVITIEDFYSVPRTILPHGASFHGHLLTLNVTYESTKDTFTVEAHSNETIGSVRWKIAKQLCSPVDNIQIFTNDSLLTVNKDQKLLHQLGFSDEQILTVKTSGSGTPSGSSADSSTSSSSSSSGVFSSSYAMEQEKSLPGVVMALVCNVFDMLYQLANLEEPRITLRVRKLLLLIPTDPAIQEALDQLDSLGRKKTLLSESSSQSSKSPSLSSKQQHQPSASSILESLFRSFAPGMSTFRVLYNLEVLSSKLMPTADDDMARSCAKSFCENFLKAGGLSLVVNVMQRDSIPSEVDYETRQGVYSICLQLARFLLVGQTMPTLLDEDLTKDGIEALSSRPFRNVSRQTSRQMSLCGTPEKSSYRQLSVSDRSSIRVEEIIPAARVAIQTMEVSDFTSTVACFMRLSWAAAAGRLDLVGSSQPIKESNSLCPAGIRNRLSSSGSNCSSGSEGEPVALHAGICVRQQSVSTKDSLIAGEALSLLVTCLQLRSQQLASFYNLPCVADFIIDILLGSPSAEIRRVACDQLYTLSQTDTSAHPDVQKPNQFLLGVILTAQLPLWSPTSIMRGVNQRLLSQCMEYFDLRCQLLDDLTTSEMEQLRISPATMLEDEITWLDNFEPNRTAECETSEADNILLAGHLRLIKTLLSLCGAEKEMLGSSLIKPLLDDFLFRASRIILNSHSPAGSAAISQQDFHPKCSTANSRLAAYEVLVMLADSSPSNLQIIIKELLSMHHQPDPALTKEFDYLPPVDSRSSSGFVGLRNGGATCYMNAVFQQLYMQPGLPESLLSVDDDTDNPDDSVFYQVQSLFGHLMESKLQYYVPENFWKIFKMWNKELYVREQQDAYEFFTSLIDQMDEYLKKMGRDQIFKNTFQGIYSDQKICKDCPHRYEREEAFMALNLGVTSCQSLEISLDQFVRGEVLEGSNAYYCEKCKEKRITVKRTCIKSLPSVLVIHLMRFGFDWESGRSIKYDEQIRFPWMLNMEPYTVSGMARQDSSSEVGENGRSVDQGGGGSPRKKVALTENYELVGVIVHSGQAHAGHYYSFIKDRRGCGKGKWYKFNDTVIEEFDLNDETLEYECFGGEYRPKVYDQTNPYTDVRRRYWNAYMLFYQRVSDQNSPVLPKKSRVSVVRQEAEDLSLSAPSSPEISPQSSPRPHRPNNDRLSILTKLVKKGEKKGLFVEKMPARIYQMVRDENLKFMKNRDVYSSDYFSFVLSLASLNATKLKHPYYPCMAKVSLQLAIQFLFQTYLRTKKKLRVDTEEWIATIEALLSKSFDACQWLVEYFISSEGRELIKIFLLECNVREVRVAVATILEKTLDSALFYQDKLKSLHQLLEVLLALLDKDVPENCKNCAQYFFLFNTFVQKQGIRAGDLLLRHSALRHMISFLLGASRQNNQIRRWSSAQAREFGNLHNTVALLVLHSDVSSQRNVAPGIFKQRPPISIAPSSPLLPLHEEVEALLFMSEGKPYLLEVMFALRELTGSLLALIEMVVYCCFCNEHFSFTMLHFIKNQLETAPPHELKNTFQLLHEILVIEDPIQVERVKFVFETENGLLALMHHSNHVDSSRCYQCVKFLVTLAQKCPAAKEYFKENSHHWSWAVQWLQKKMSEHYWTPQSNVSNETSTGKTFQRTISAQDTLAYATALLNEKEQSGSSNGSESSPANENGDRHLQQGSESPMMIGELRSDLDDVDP

O=C(O)C1Cc2ccccc2CN1C(=O)CCl (centres undefined)
inactive: [1] -0.32 | [2] -0.348 | [3] -0.37 | [4] -0.576
